PME-1 primary = PME-1 (human) inhibition; inhibition, % at 5.9 µM; hit rate 0.53% among 320,000; Q9Y570; recombinant PME-1, FP-Rh probe fluorescence polarization;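 active means inhibition above the campaign mean of all compounds plus 3 SD, cut at about 26% in these data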;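 further: competitive labeling of PME-1 active site by serine hydrolase directed probe; inhibitors block probe labeling so polarization falls and inhibition rises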
Target sequence (Q9Y570 whole entry, looked up): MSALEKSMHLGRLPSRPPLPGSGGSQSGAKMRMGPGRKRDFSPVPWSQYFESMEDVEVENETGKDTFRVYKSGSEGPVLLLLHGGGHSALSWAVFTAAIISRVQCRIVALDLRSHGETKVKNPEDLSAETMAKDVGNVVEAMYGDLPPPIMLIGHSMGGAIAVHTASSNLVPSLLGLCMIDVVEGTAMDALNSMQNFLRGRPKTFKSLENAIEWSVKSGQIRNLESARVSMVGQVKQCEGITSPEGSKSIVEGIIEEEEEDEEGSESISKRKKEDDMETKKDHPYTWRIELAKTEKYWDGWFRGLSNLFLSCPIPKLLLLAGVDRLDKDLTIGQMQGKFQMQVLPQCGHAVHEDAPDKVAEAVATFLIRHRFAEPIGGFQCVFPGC
PAFAH2 inh = inhibitors of human PAFAH2 | recombinant PAFAH2, FP-rhodamine activity probe, fluorescence polarization | inhibition, % at 3.39 µM | hit rate 0.99% among 340,000 | AID 492956;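 active means inhibition above the mean over all tested compounds plus 3 SD, cut at about 30% in these data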;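 further: inhibitors block probe labeling of enzyme so polarization drops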
PAFAH1B3 inh = blocks human PAF acetylhydrolase 1B catalytic subunit 3; inhibition, % at 3.39 µM; recombinant PAFAH1B3, FP-rhodamine probe, fluorescence polarization; AID 492972; hit rate 0.28% among 340,000;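 active means inhibition above the screen-wide average of all tested compounds plus 3 SD, cut at about 25% in these data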
Target sequence (Q15102 whole entry, looked up): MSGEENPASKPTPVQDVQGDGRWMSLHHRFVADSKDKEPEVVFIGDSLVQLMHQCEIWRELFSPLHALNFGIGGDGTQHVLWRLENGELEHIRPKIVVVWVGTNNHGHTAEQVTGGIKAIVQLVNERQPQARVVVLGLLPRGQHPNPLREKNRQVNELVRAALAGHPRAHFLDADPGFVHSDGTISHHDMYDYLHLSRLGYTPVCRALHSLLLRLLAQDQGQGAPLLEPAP
pPAFAH inh = inhibitors of human plasma PAF acetylhydrolase (pPAFAH); Q13093; recombinant pPAFAH, FP-rhodamine probe fluorescence polarization; inhibition, % at 3.39 µM; hit rate 1.5% among 330,000; AID 463082;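 active means inhibition above the mean inhibition across the screen plus 3 SD, cut at about 25% in these data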;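 further: inhibitors block binding of the rhodamine activity-based probe so polarization drops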
Fam108B counter = counter-screen for RBBP9 inhibitors: inhibitors of mouse Fam108B; recombinant Fam108B, FP-Rh probe fluorescence polarization; inhibition, % at 9.51 µM; hit rate 0.33% among 300,000; AID 1947;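 active means inhibition above the screen mean inhibition plus 3 SD, computed separately per campaign, cut at about 18% in these data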;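 further: inhibitors lower polarization as less probe binds the enzyme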
PAFAH1B2 FP inh = inhibitors of human PAFAH1B2 | hit rate 1.2% among 340,000 | AID 492953 | recombinant PAFAH1B2, FP-rhodamine activity probe, fluorescence polarization | P68402 | inhibition, % at 3.39 µM;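 active means inhibition above the mean of all tested compounds plus 3 SD, cut at about 24% in these data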
PAFAH2 FP conf = confirmation of human PAFAH2 inhibitors; hit rate 65% among 2,300; AID 493030; inhibition, % at 3.39 µM; shares compounds with PAFAH2 inh; recombinant PAFAH2, FP-rhodamine activity probe, fluorescence polarization;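 active means mean inhibition over three repeats above a set limit taken from the earlier primary screen, cut at about 30% in these data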;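 further: inhibitor blocks binding of rhodamine activity probe so polarization falls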
A number is an active result; - = inactive; . = not tested or not shown. The list is not random: actives were taken first. Their share in the collection is about 2.8%.

SMILES	PME-1 primary	PAFAH2 inh	PAFAH1B3 inh	pPAFAH inh	Fam108B counter	PAFAH1B2 FP inh	PAFAH2 FP conf
CCOc1ccccc1C(=O)OCC(=O)NCC1CCCCC1	-	44.3	-	-	-	-	48.1
O=C(COC(=O)/C=C/c1ccccc1)NCCc1ccc(F)cc1	.	61.0	-	-	.	-	42.0
O=C1C=C(Nc2ccc(Cl)cc2Cl)CC(c2ccco2)C1 (configuration not stated)	-	44.9	-	-	-	-	37.1
CC(C)c1cccc(C(C)C)c1NC(=O)COC(=O)C1=COCCO1	-	68	-	-	-	-	57
Cc1ccc(S(=O)(=O)N2CCOCC2)cc1NC(=O)CSCc1c(C)noc1C	-	-	-	-	.	-	.
O=C(c1cccc(Oc2ccc([N+](=O)[O-])cc2Cl)c1)N1CCCCC1	-	-	-	-	-	-	.
Cc1ccsc1C(=O)OCC(=O)NC1CC1	.	33	-	-	.	-	-
O=C(COC(=O)c1c(F)cccc1F)c1ccc[nH]1	-	.	.	-	-	.	.
CSc1ccc(/C=C/C(=O)OCC(=O)NC2CC2)cc1	-	57	-	-	.	-	48
COc1ccc(C(=O)OCC(=O)NC2CCCCCCC2)cc1OC	.	87	-	-	.	-	78
CCN(C1CCCCC1)S(=O)(=O)c1ccc(S(=O)(=O)NCc2ccncc2)cc1	-	-	-	-	-	-	.
N#Cc1ccccc1NC(=O)COC(=O)c1cccs1	.	84	-	-	.	-	63
COc1ccc(C(=O)OCC(=O)NC2CC2)cc1[N+](=O)[O-]	-	31	-	-	-	-	-
CC(C)=CCC/C(C)=C/C=N/NC(=O)c1ccc([N+](=O)[O-])cc1	-	-	-	-	-	-	.
Nc1c(C(=O)Nc2ccccc2F)sc2nc(-c3cccnc3)ccc12	-	-	-	-	-	-	.
Nc1nc(CSc2n[nH]c(-c3ccccc3)n2)nc(Nc2ccccc2)n1	-	-	-	-	-	-	.
CC1CC1C(=O)OCC(=O)Nc1ccc(Cl)cn1 (configuration not stated)	.	47	-	-	.	-	39
Cc1sc2nc(SCC(=O)Nc3ccc(S(N)(=O)=O)cc3)[nH]c(=O)c2c1C	-	-	-	-	-	-	.
CCn1c(SC)nnc1C1CCN(CC(=O)Nc2ccccc2N2CCOCC2)CC1	-	-	-	-	-	-	.
Cc1c(Cl)cccc1NC(=O)COC(=O)C12CC3CC(CC(O)(C3)C1)C2	-	43.1	-	-	.	-	-
COc1cccc(C(=O)O/N=C(\N)CS(=O)(=O)c2ccccc2)c1	-	64.4	-	-	-	-	45.2
CC(C)CC(NC(=O)C(NC(=O)C1CCC(=O)N1C(=O)OCc1ccccc1)C(C)C)C(=O)N1CCCC1C(N)=O (configuration not stated)	-	39.6	-	-	-	-	41.4
Cc1cc(C(=O)OCC(=O)NC(C)c2ccc(F)cc2)c(C)o1 (configuration not stated)	-	48	-	-	.	-	34
CC1(O)CC2CC1C(C(=O)O)C2C(=O)O (configuration not stated)	.	-	-	.	.	-	.
Cc1ccc(N2CCN(S(=O)(=O)c3ccc4c(c3)NC(=O)C(C)C(=O)N4)CC2C)cc1 (configuration not stated)	-	-	-	-	-	-	.
SMILES	PME-1 primary	PAFAH2 inh	PAFAH1B3 inh	pPAFAH inh	Fam108B counter	PAFAH1B2 FP inh	PAFAH2 FP conf
CCCCCCCCCCCC1=C(O)C(=O)C=C(O)C1=O	-	52.8	-	-	-	-	39.9
Cc1ccccc1NC(=O)Nc1ccc2c(c1)CCC2	-	-	-	-	-	-	.
O=C(c1cccc(S(=O)(=O)N2CCOCC2)c1)N(Cc1ccco1)Cc1cccs1	-	-	-	-	.	-	.
O=C(CNC(=S)N(CCCN1CCOCC1)Cc1cccs1)NCc1ccc(Cl)cc1	-	48	-	-	-	-	37
COc1cccc(CC(=O)Nc2ccc(S(=O)(=O)N3CCCCC3)cc2)c1	.	-	-	-	.	-	.
O=C(CNC(=S)N(CCCN1CCOCC1)Cc1cccs1)NCCCN1CCOCC1	-	-	-	-	-	-	.
COc1ccc(C(=O)OCC(=O)NC2CC2)cc1OC	-	67	-	-	.	-	55
COc1ccc(OCC(=O)C2CC2)c(C#N)c1	-	-	-	-	-	-	.
Nc1cc(N)cc(C(=O)OCC(=O)Nc2cc(S(=O)(=O)N3CCCCC3)ccc2Cl)c1	-	31.0	-	-	-	-	-
COCCNC(=S)N=Nc1c(O)[nH]c2c(C)cc(C)cc12	-	-	-	-	-	-	.
O=C(COC(=O)C12CC3CC(CC(O)(C3)C1)C2)Nc1ccc(Br)cc1F	-	30.3	-	-	.	-	-
CN1C[C@@H]2[C@@H]3C(=O)N(Cc4ccccc4)C(=O)[C@@H]3[C@](C)(C1=O)N2C(=O)c1ccc(Cl)cc1	.	-	-	-	.	-	.
O=C(COC(=O)c1cccnc1Cl)Nc1cc(S(=O)(=O)N2CCCCCC2)ccc1Cl	.	31.5	-	.	.	-	-
CC#C[C@@H](CC)c1ccc2ccn(C)c2c1	-	-	-	-	.	-	.
COc1cccc(C(=O)OCC(=O)c2c(N)n(C)c(=O)n(C)c2=O)c1	-	-	-	-	.	-	.
O=C(COc1cccc2ccccc12)NNC(=O)c1cccs1	-	-	-	-	-	-	.
COc1cc(/C=C/C(=O)OCC(=O)NCc2ccc3c(c2)OCO3)cc(OC)c1OC	.	-	-	-	.	-	.
O=C1CCn2c1c(O)c1ccccc1c2=O	.	-	-	.	.	-	.
O=C(COC(=O)/C=C/c1ccc2c(c1)OCO2)NCc1ccccc1	-	55.2	-	-	.	-	41.8
COc1cc(N)c(C(=O)c2nccc3cc(OC)c(OC)cc23)cc1OC	-	-	-	-	-	-	.
CC(C)(C)C(=O)OC/C(N)=N/OC(=O)c1ccc(Cl)cc1	-	85.2	-	-	-	-	64.6
COc1ccc(C2NN=C(c3ccc(C)cc3)S2)cc1 (configuration not stated)	-	-	-	-	-	-	.
O=C(COC(=O)c1ccc(O)cc1O)Nc1nnc(-c2ccccc2)o1	-	-	-	-	-	-	.
O=C(COC(=O)C1=COCCO1)Nc1ccc2c(c1)OCO2	-	69	-	-	-	-	52
CCN(CC)c1ccc2c(c1)oc(=O)c1c(Cl)cc(=O)oc12	-	36	-	-	-	-	-
